FBW7 act: activators of human E3 ligase FBW7 | actives 0.13% (n = 650,000) | Q969H0 | normalized activity (activation), % at 26.1 µM | AlphaScreen FBW7–phospho-cyclin E peptide binding, activator screen; in the data active = normalized activity above about 1.9%;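 also: purified mutant Fbw7 with reduced substrate affinity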
MITF primary: human MITF inhibition, primary screen; O75030; AlphaScreen MITF homodimerization, bead proximity signal; inhibition, % at 2.6 µM; actives 0.91% (n = 650,000); AID 1259374; in the data active = inhibition above about 50%;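 also: 0% = vehicle wells with protein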
TEAD-YAP block: TEAD-YAP interaction inhibition | inhibition, % at 9.12 µM | HEK-TIYL cells, TEAD-Gal4/YAP UAS-luciferase luminescence | actives 1.4% (n = 640,000) | AID 1259422; in the data active = inhibition above about 32%;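 also: 0% = median of test compound wells and 100% = reference inhibitor wells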
GPR151 activ: activates the human receptor GPR151. Q8TDV0. PathHunter beta-arrestin GPR151 cells, luminescence. activation, % at 11.2 µM. actives 1% (n = 650,000); in the data active = activation above about 4.9%;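 also: 0% = median of compound wells and 100% = cells with positive control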
GPR151 conf act: confirmation of human GPR151 activators; shares compounds with GPR151 activ; GPR151 PathHunter beta-arrestin cells, luminescence, 90 min; % of EA-reagent control over plate median; activation, % at 11.2 µM; 6,700 tested, under 10 active; AID 1508609;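 active = mean percent activation across replicates above the confirmation screen cutoff of 4.91%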
GPR119 counter: activates human GPR119 in a GPR151 counter-screen; shares compounds with GPR151 activ; GPR119 PathHunter beta-arrestin cells, luminescence, 90 min; 0 = compound-well median, 100 = enzyme-acceptor control; activation, % at 11.2 µM; actives 0.3% (n = 6,700);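 active = mean percent activation in the counterscreen above 29.09%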;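 also: counterscreen on off-target GPR119 to flag nonselective hits from the GPR151 activator screen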
Target sequence (Q8TDV5 whole entry, looked up): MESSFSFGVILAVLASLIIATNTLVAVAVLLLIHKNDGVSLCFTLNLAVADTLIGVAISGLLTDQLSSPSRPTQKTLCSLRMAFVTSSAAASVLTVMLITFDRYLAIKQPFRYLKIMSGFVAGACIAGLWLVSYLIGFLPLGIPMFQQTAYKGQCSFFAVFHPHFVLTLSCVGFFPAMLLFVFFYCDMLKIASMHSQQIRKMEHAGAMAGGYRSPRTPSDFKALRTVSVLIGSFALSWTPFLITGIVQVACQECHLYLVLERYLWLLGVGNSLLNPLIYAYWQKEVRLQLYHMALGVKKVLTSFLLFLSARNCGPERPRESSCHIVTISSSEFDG
Numbers without * were called inactive. An excerpt weighted towards active compounds, which were near 3.4% of everything screened.

How did O=C(Nc1ccc(S(=O)(=O)Nc2ncccn2)cc1)c1ccc(F)cc1F do in these assays?
FBW7 act: 0; MITF primary: -8; TEAD-YAP block: -8; GPR151 activ: -1

Results for Cc1csc(NC(=O)C2CCC(C)(C(=O)O)C2(C)C)n1 (configuration not stated) ?
FBW7 act: 0; MITF primary: 2; TEAD-YAP block: -2; GPR151 activ: 7.3*; GPR151 conf act: -1; GPR119 counter: -10

What do the screens show for `Cc1cccc(C(=O)NNC(=O)/C=C/C(=O)O)c1`?
FBW7 act: 0; MITF primary: -1; TEAD-YAP block: -44; GPR151 activ: 9.2*; GPR151 conf act: -1; GPR119 counter: -8

How did O=C(CCC1=NS(=O)(=O)c2ccccc2N1)Nc1ccccc1 do in these assays?
FBW7 act: 0; MITF primary: 5; TEAD-YAP block: 4; GPR151 activ: 6.2*; GPR151 conf act: 0; GPR119 counter: -4

Results for COc1ccc(C)cc1NC(=O)C(C)c1ccccc1 (configuration not stated) ?
FBW7 act: 0; MITF primary: -5; TEAD-YAP block: -12; GPR151 activ: 0

Results for COc1ccc(CCc2nnc(CCC(=O)NCCc3ccccc3F)o2)cc1 ?
FBW7 act: 0; MITF primary: 1; TEAD-YAP block: -4; GPR151 activ: 6.5*; GPR151 conf act: 0; GPR119 counter: -4

What do the screens show for `Cc1cccc2sc(N(Cc3ccccn3)C(=O)CCOc3ccccc3)nc12`?
FBW7 act: 0; MITF primary: -6; TEAD-YAP block: -14; GPR151 activ: 5.8*; GPR151 conf act: 0; GPR119 counter: 3

How did COc1cc(/C=C2/C(=O)NN(c3cccc(C)c3)C2=O)cc([N+](=O)[O-])c1O do in these assays?
FBW7 act: 0; MITF primary: 3; TEAD-YAP block: 3; GPR151 activ: -1

How did FC(F)(F)c1ccc(Cn2cnc3c(Nc4ccc(N5CCOCC5)cc4)nc(Cl)nc32)cc1 do in these assays?
FBW7 act: 0; MITF primary: -1; TEAD-YAP block: 4; GPR151 activ: 6.9*; GPR151 conf act: 1; GPR119 counter: -2

How did Cc1ccc(CNC(=O)c2cc3c(=O)n4cccc(C)c4nc3n(C)c2=N)cc1 do in these assays?
FBW7 act: 0; MITF primary: 6; TEAD-YAP block: 1; GPR151 activ: 11*; GPR151 conf act: 0; GPR119 counter: 0

Results for CCOc1ccc(NS(=O)(=O)c2cccc(C(=O)Nc3ccccc3C(=O)O)c2)cc1 ?
FBW7 act: 0; MITF primary: 12; TEAD-YAP block: -4; GPR151 activ: 0

How did Cc1oc(C)c(C(=O)O)c1CSc1ccccc1C(=O)O do in these assays?
FBW7 act: 0; MITF primary: 5; TEAD-YAP block: 3; GPR151 activ: 1

How did O=C(COc1ccc(Cl)cc1Cl)OCc1ccco1 do in these assays?
FBW7 act: 0; MITF primary: -7; TEAD-YAP block: 19; GPR151 activ: 6.5*; GPR151 conf act: 0; GPR119 counter: -1

What do the screens show for `CC(O)CNc1nc2c(c(=O)n(C)c(=O)n2C)n1Cc1cccc(Cl)c1` (configuration not stated)?
FBW7 act: 0; MITF primary: 8; TEAD-YAP block: 1; GPR151 activ: 2

What do the screens show for `COc1cccc(CC2(CO)CCN(C(=O)CN3CCCC(c4ccccc4)C3)CC2)c1` (configuration not stated)?
FBW7 act: 0; MITF primary: 7; TEAD-YAP block: 0; GPR151 activ: 5.2*; GPR151 conf act: 0; GPR119 counter: 5

What do the screens show for `CCOC(=O)C1CCN(Cc2ccccc2[N+](=O)[O-])CC1`?
FBW7 act: 0; MITF primary: 17; TEAD-YAP block: 8; GPR151 activ: 2

Results for COc1cccc(C(=O)/C=C/c2ccccc2OC)c1 ?
FBW7 act: 0; MITF primary: 16; TEAD-YAP block: -17; GPR151 activ: 7.1*; GPR151 conf act: 2; GPR119 counter: 5

What do the screens show for `COc1ccc(NC(=S)NCC(O)c2ccccc2)c(OC)c1` (configuration not stated)?
FBW7 act: 0; MITF primary: 3; TEAD-YAP block: 12; GPR151 activ: 0

How did CCOC(=O)c1c(NC(=O)c2ccccc2Cl)sc2c1CC(C)(C)NC2(C)C do in these assays?
FBW7 act: 0; MITF primary: -3; TEAD-YAP block: -16; GPR151 activ: 2

Results for CCOC(=O)COc1cc(C)cc2oc(=O)cc(-c3ccccc3)c12 ?
FBW7 act: 0; MITF primary: 15; TEAD-YAP block: 7; GPR151 activ: 5.2*; GPR151 conf act: -1; GPR119 counter: -13

How did CC1(C)Cc2cccc(OCC(=O)NC3=NCCS3)c2O1 do in these assays?
FBW7 act: 0; MITF primary: -1; TEAD-YAP block: -4; GPR151 activ: 5.9*; GPR151 conf act: 2; GPR119 counter: 1

Results for Brc1c(OCc2nc(-c3cccnc3)no2)ccc2ccccc12 ?
FBW7 act: 0; MITF primary: -7; TEAD-YAP block: -10; GPR151 activ: 7.1*; GPR151 conf act: 1; GPR119 counter: 9

What do the screens show for `CCCCc1ccc(NC(=O)/C=C/c2ccc([N+](=O)[O-])cc2)cc1`?
FBW7 act: 1; MITF primary: 13; TEAD-YAP block: 8; GPR151 activ: 1

Results for Cc1ccc(CSc2nnc(NC(=O)Cn3cnc4ccccc4c3=O)s2)cc1 ?
FBW7 act: 0; MITF primary: 2; TEAD-YAP block: -12; GPR151 activ: 5.0*; GPR151 conf act: 0; GPR119 counter: 1

How did COc1ccc(/C=N/NC(=O)c2cc(-c3ccc(F)cc3)n[nH]2)cc1 do in these assays?
FBW7 act: 0; MITF primary: 5; TEAD-YAP block: 7; GPR151 activ: 1

Results for O=C1CC(c2cc3c(cc2[N+](=O)[O-])OCO3)c2ccc3ccccc3c2N1 (configuration not stated) ?
FBW7 act: 0; MITF primary: 0; TEAD-YAP block: -1; GPR151 activ: 12*; GPR151 conf act: 1; GPR119 counter: 0

Results for CC(CN1CCCC1)OC(=O)c1ccccc1Br (configuration not stated) ?
FBW7 act: 0; MITF primary: -2; TEAD-YAP block: 2; GPR151 activ: -1

Results for COc1ccc(OC)c(-n2c(=S)sc3c(=O)n(-c4ccccc4C)c(SCc4cc(=O)n5cc(Cl)ccc5n4)nc32)c1 ?
FBW7 act: 0; MITF primary: 2; TEAD-YAP block: -9; GPR151 activ: 2

What do the screens show for `CCC1(CCC(=O)NCC2(c3ccccc3)CCOCC2)CCC(=O)N1` (configuration not stated)?
FBW7 act: 0; MITF primary: -4; TEAD-YAP block: -8; GPR151 activ: 9.5*; GPR151 conf act: 0; GPR119 counter: -1

Results for Cc1cc(N)nc(-c2ccc(C(=O)N3CCN(C)CC3)cc2)n1 ?
FBW7 act: 0; MITF primary: 6; TEAD-YAP block: -11; GPR151 activ: 8.5*; GPR151 conf act: 0; GPR119 counter: 6

What do the screens show for `COc1ccc(S(=O)(=O)Nc2ccc(S(=O)(=O)Nc3cc(C)ccc3C)cc2)cc1`?
FBW7 act: 1; MITF primary: 17; TEAD-YAP block: 11; GPR151 activ: 1
